Assay results from PubChem BioAssay AID504340 (NMMLSC, 2011).
Calls of active or inactive are those of the source.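 Rule for the calls: active = GFP response above 150% of the DMSO control; inconclusive = Under 70 cell events counted for a yeast strain; inactive = the rest.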

Assay: yeast TOR pathway CIT2-GFP reporter retest – flow cytometry, third cherry pick, single plex, confirmation (AID 504340);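 note: median GFP fluorescence over all cells with no mother versus daughter split; sample signal as a ratio to the plate DMSO mean so 100% equals DMSO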
Conditions: S. cerevisiae CIT2-GFP strain, 3 h, at 10 µM, stronger effect = higher value

GFP response vs DMSO, inactive:
COc1ccc(NC(=O)O/N=C2/CCCc3ccc(OC)cc32)cc1 104%
CCc1sc(C(=O)Nc2nc(-c3ccccn3)cs2)cc1C 109%
Cc1nc(Nc2ccc(Cl)cc2)c(C#N)c(=O)[nH]1 107%
C=CCNc1nc(N)c([N+](=O)[O-])c(Nc2cccc(Cl)c2)n1 114%
CC(C)Nc1ncnc2ccc(Br)cc12 96.1%
OCCN1CCN(c2ncnc3ccc(Br)cc23)CC1 101%
Nc1cccc2c1C(=O)c1ccc(Cl)cc1C2=O 107%
C/C(=C\C(=O)c1ccc(C)cc1)Nc1cccc(O)c1 103%
FC(F)Oc1cccc2cccnc12 97.7%
O=C(O)c1ccccc1-c1ccccc1C(=O)Nc1ccc(-c2nc3cc(Cl)ccc3o2)cc1 99.3%
Cn1c(=O)c2c(n3cnnc13)-c1ccccc1CC21CCCC1 106%
Cc1cc(C)c2ccc(N)nc2c1O 99.3%
COc1ccc(N/C=C/C(=O)c2ccc(Cl)cc2)cc1 107%
COc1cccc(NC(=O)CC(C)=O)c1 106%
CCN(CC)C(=O)Oc1cc(=O)n(C)c2ccccc12 101%
CC(=O)Nn1cnc2c(c1=O)C1(CCCC1)Cc1ccccc1-2 89.6%
COc1ccc(NC(=O)ON=C2c3ccccc3-c3ccccc32)cc1 109%
C/C(=C\C(=O)c1ccccc1)Nc1ccc(O)cc1 103%
CCCC(=O)Nn1cnc2c(c1=O)C1(CCCC1)Cc1ccccc1-2 94.5%
O=C(Nc1ccccc1)O/N=C1\CCCCC1c1ccc([N+](=O)[O-])cc1[N+](=O)[O-] (centres undefined) 101%
COc1ccccc1Nc1nc(NCCC(C)C)nc(N)c1[N+](=O)[O-] 114%
CC1=NNC(=O)/C1=C\c1cn(-c2ccccc2)nc1-c1ccc(F)cc1 124%
CC(=O)Nc1ccc(-c2nc3cc(Cl)ccc3o2)cc1 91.2%
CCc1c(C)nc2c(OC)cccc2c1Cl 97.7%
Brc1ccc2ncnc(NCc3ccccc3)c2c1 112%
O=C(O)CCS(=O)(=O)c1nc(-c2cccs2)cc(C(F)(F)F)n1 106%
Cc1ccc(NC(=O)O/N=C2\CCCCC2c2ccc([N+](=O)[O-])cc2[N+](=O)[O-])cc1 (centres undefined) 106%
Nc1[nH]c(=O)nc(Nc2ccccc2)c1N=O 92.8%
COc1ccc(Nc2nc(NN)nc(C)c2[N+](=O)[O-])cc1 94.5%
O=C(O)c1ccc(C=NNC(=O)c2cccc3ccccc23)cc1 106%
O=C(N/N=C/c1ccccc1F)c1cccc2ccccc12 104%
CSc1nc(S(C)(=O)=O)nc2[nH]c(=O)[nH]c12 106%
Cc1cccc(Nc2cc(=O)[nH]c(=O)[nH]2)c1C 96.1%
NC(=O)COc1cccc2cccnc12 104%
CCC(C)Nc1nc(N)c([N+](=O)[O-])c(Nc2cc(OC)ccc2OC)n1 (centres undefined) 101%
C/C(=N\NC(=O)c1ccccc1)c1ccccc1F 104%
CNc1cccc2c1C(=O)c1ccccc1C2=O 104%

GFP response vs DMSO, active:
CC1=CN2C(=N)/C(=C/c3ccc([N+](=O)[O-])o3)C(=O)N=C2S1 1030%
Oc1c(I)cc(Cl)c2cccnc12 182%
